According to ChEMBL document CHEMBL3988442, “University of Dundee, Small-Polar-MMV Screening Library” (2021):

Tests used:
[1] = target: T1, Aspartate--tRNA(Asp/Asn) ligase (Mycobacterium tuberculosis (strain ATCC 25618 / H37Rv)) (UniProt P9WFW3); experiment: Assay for Asp RNA synthetase-1 from Mycobacterium tuberculosis; type: functional; parameters: scale not given: direction of the effect not stated beside the values; conditions: 30 µM; further: in the data most compounds retested in dose-response had high values
T1 sequence (whole entry): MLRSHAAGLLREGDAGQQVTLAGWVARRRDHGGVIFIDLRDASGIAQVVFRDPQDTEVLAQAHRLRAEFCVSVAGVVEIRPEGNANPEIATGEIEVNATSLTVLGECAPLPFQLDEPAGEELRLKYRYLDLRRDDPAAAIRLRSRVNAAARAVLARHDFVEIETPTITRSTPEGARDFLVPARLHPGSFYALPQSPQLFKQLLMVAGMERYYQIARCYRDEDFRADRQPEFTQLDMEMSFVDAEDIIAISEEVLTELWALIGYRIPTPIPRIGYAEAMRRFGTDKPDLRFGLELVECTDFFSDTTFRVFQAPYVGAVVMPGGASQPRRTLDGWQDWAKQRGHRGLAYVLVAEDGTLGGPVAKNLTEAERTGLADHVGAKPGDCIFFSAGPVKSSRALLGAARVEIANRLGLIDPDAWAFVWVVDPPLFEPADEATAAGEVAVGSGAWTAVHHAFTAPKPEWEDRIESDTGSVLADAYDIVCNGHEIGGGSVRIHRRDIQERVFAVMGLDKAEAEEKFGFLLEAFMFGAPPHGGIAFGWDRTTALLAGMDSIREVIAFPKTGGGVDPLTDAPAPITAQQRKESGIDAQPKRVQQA

[2] = target: Shiga toxin 2 (Escherichia coli O157:H7) (UniProt P09385+P09386); experiment: E. coli 0.157:H7 Shiga Toxin SOP - stx2 screening assay; type: functional; parameters: scale not given: direction of the effect not stated beside the values; conditions: 30 µM

Row | SMILES | Percent Effect [1] | Percent Effect [2]
1 | Cc1nn(C)c(C)c1C(C)NC(=O)Nc1cccnc1N1CCCC1 (centres undefined) | -3.63% | 10.7%
2 | Cn1cnnc1C1CCCN(C(=O)NCCOc2ccccc2)C1 (centres undefined) | -4.29% | -30.2%
3 | Cc1ncc(-c2ccnc(N3CCN(C)CC3)n2)c(-c2cccnc2)n1 | 4.45% | -20.4%
4 | O=C(Cc1ccc2c(c1)OCCO2)NC1CCCC1 | -0.698% | 3.29%
5 | c1ccc(CN2CCc3ncnc(-c4ccsc4)c3CC2)nc1 | 0.199% | -6.45%
6 | COc1cccc(S(=O)(=O)N2CCC(O)(CN(C)C)C2)c1 (centres undefined) | -0.221% | 11.2%
7 | COc1ccc(OC)c(CN2CCCCCC2c2cccs2)c1 (centres undefined) | -3.22% | -16.4%
8 | O=C1COC2(CCN(Cc3ccc(F)cc3)CC2)CN1 | 0.549% | 11.4%
9 | CN(c1ccc(C(C)(C)C)cc1)S(=O)(=O)c1cc(C(=O)O)cs1 | 1.85% | 12.9%
10 | Cc1ccc(C(=O)N(C)Cc2cc(Br)cs2)c(=O)[nH]1 | 0.749% | -3.88%
11 | Cn1cnc(S(=O)(=O)NCCCN2CCCCCC2)c1Cl | 1.4% | 18.1%
12 | Cc1nn(CC(C)C)c(N(C)C)c1CNCc1cccnc1N(C)C | 0.161% | 24.5%
13 | CS(=O)(=O)NCCNC(=O)C1(c2cccc(Cl)c2)CC1 | -2.17% | -2.54%
14 | O=C(CCC1CC1)N1C[C@@H](CN2CCCC2)[C@@H](CO)C1 | 0.505% | -35.6%
15 | COCC(=O)N1CCN(Cc2coc(-c3cccc(F)c3)n2)CC1 | -1.18% | 16.9%
16 | Cn1cc(CN2CCC3(CCCN3S(C)(=O)=O)CC2)cn1 | 5.38% | 4.5%
17 | COCC(=O)N1CCC2(CC1)COCCN2CCN(C)C | 3.2% | -1.86%
18 | CN(C)C(=O)CN1C(=O)CCC12CCN(Cc1ccc(F)cc1)CC2 | 1.43% | -5.2%
19 | O=C(CC1CN(Cc2ccccc2)CCO1)NC1CCCC1 (centres undefined) | -3.53% | 1.42%
20 | O=C(Cc1csc(-c2ccco2)n1)N1CCN(c2cnccn2)CC1 | -2.43% | -70.6%
21 | c1cnn(Cc2nnc3n2CCCN(CC2CCOCC2)C3)c1 | 2.52% | 18.5%
22 | Nc1nc2c(c(=O)[nH]1)CCN(C(=O)c1cccc3nccnc13)C2 | 6.9% | -31.4%
23 | CC(C)(C)n1ncc2c1NC(=O)CC2c1ccc(OCC(N)=O)cc1 (centres undefined) | -2.88% | 21.3%
24 | Cc1nc(C)n(CC2CCCN(CCNC(=O)OC(C)(C)C)C2)n1 (centres undefined) | -2.36% | 7.06%
25 | COc1ccc(C(=O)N2CCCC2c2ccco2)cc1OC (centres undefined) | -3.37% | -11.3%
26 | CN1CCN(CC2CC2)C(=O)c2cnc(N3CCCC3)nc21 | -0.103% | -25.1%

Row | SMILES | Percent Effect [1] | Percent Effect [2]
27 | CC1c2ncc(CN3CCN(C)CC3)n2CCN1CC1CC1 (centres undefined) | 0.815% | -23.1%
28 | O=C(c1cccn1Cc1cccs1)N1CCN(C(=O)C2CC2)CC1 | 4.89% | -4.84%
29 | CC(C)NC(=O)Cn1cc(-c2ccccc2)cn1 | -0.189% | 2.98%
30 | O=C(Cn1cnc(-c2ccccc2)cc1=O)Nc1ccncc1 | -2.03% | -36.3%
31 | CCn1ncc2c1CCCC2NCC1=Cc2ccccc2OC1 (centres undefined) | 4.82% | -23.2%
32 | CCc1csc(C2CCCN(C(=O)c3c[nH]c(C)n3)C2)n1 (centres undefined) | -0.0911% | -10.2%
33 | CCN(CC)C(=O)c1ccn(COc2cc(C)cc(C)c2)n1 | -7.43% | -39.1%
34 | CCc1noc(CN2CCCN(C(N)=O)CC2)n1 | -1.28% | 5.08%
35 | COc1ccc(C(=O)N2C[C@@H](CN3CCOCC3)[C@@H](CO)C2)c(C)c1 | -0.54% | 2.18%
36 | O=C(O)C1(Cc2cc(-c3cccc(F)c3)no2)CCOCC1 | -1.59% | 9.34%
37 | OCC1CCCN1c1cc(N2CCc3ccccc3C2)ncn1 (centres undefined) | 1.24% | -49.8%
38 | Cc1cnc(N)c(C(=O)C2CCN(C(=O)c3ccccc3F)CC2)c1 | -1.9% | -8.93%
39 | CCN1CC2(CCC1=O)CCN(C(=O)c1ccc(Cl)cc1O)CC2 | -1.67% | -16.7%
40 | COCCC(=O)N1CCN(C)c2ncccc2C1 | 4.52% | -19.6%
41 | Cc1cc(CN2CCCC2c2c(C)nn(C)c2Cl)no1 (centres undefined) | -1.57% | 8.59%
42 | O=C(O)c1cc(S(=O)(=O)Nc2cc(F)ccc2F)cc2c1OCCO2 | -2.5% | 31.1%
43 | COCC(=O)N1CC[C@@H]2O[C@@H](COCc3csc(C)n3)CC[C@@H]21 | 7.78% | -9.07%
44 | CCCc1nc(CN2CCOC(CNc3cccnn3)C2)cs1 (centres undefined) | 3.73% | 27.3%
45 | COCCN(Cc1nc2c(cnn2C)c(=O)[nH]1)Cc1ccco1 | 0.88% | 22.5%
46 | CCNC(=O)[C@@H]1C[C@@H](NC(=O)Cc2ccccn2)CN1CCCSC | -0.228% | -40.5%
47 | CCOCCOC(C)C(=O)NCc1cn2cc(Br)ccc2n1 (centres undefined) | 1.62% | -14.8%
48 | CCOc1ccc(NC(=O)CN2CCN(c3nccn3C)CC2)cc1 | -3.86% | -64.8%
49 | CCn1nc2c(cc1=O)CN(Cc1nc(-c3ccsc3)no1)CC2 | 5.03% | -16.2%
50 | O=C(CC1CCCO1)NCc1ccccc1Cn1cncn1 (centres undefined) | -3.17% | 31.5%
51 | c1cc2nccc(CC3CCCN(Cc4ncc[nH]4)CC3)c2cn1 (centres undefined) | 5.02% | -54.1%
52 | COCCN1CCN(Cc2cccc(C(N)=O)c2)CC1C (centres undefined) | -1.6% | -42.8%

Row | SMILES | Percent Effect [1] | Percent Effect [2]
53 | CCOCCCn1c(NC(=O)c2ccc(C)nc2)nc2ccccc21 | -3.79% | 14.9%
54 | CC(C)N(C)Cc1cnc2n1CCN(C(=O)NC1CCCC1)C2 | -1.4% | -28.1%
55 | Cc1cc(NC(=O)N2CCN(c3nc(C)c(C)s3)CC2)no1 | 0.38% | -22.7%
56 | OC(COCc1cccs1)CN1CCC(c2ccn[nH]2)CC1 (centres undefined) | 1.71% | -8.34%
57 | CCc1nccn1C1CCCN(C(=O)c2cnc3ccccc3n2)C1 (centres undefined) | 1.02% | 11.4%
58 | Cc1cc(NC(=O)CN2CCN(c3nccs3)C(C)C2)n(C)n1 (centres undefined) | 7.92% | 7.19%
59 | Cc1ccccc1CCNC(=O)C1CC(=O)N(CC(F)(F)F)C1 (centres undefined) | 4.08% | 9.05%
60 | CCn1cc(NC(=O)NCC(C)O)cn1 (centres undefined) | -3.08% | 3.43%
61 | CCOc1ccc(-c2ccnc(CC)n2)cc1C(=O)O | -3.09% | 0.242%
62 | Cc1cc(CNC2CCCN(c3cccnn3)C2)no1 (centres undefined) | 6.9% | -69.6%
63 | COc1cccc(C2CCCN2C(=O)c2cc3c([nH]c2=O)CCC3)c1 (centres undefined) | 1.28% | -5.59%
64 | CS(=O)(=O)N1CCC(Oc2cnccn2)CC1 | -0.656% | -5.3%
65 | CS(=O)(=O)NC1CCc2c(ccc(=O)n2CC2CC2)C1 (centres undefined) | 2.4% | -5.71%
66 | CNS(=O)(=O)Cc1ccc(CNc2cncc(-n3cccn3)n2)cc1 | -0.637% | -15.6%
67 | COc1ccc(N2CCC(C(=O)/N=c3/[nH]ccs3)CC2)nn1 | -0.842% | -7.73%
68 | Cc1ccc(C(=O)NS(=O)(=O)c2cccc3cnccc23)c(=O)[nH]1 | 1.11% | 1.19%
69 | CS(=O)(=O)N1CCCCCC1C1CCN(c2ncccc2C#N)CC1 (centres undefined) | -0.456% | 27.9%
70 | CCC1(CC)Cc2ccccc2-c2nc(NCCO)[nH]c(=O)c21 | 6.5% | 17.7%
71 | C=C(C)CN(Cc1cccc(O)c1)C1CCC(O)CC1 (centres undefined) | 5.8% | 18.1%
72 | Cc1nn(CC(=O)N2CCCC2Cn2cccn2)c(C)c1Cl (centres undefined) | 0.155% | -3.65%
73 | Cc1ccc(C)c(NC(=O)Nc2c[nH]c(=O)[nH]c2=O)c1 | -1.44% | 2.86%
74 | CCn1nc(-c2ccccc2F)ccc1=O | 0.691% | -6.78%
75 | CCN(CC)CCNC(=O)c1cc(C(C)C)nc(N2CCCC2)n1 | 2.18% | -34%
76 | Cc1cc(CN(C)C(=O)NC2CCN(Cc3ccccc3)C2)no1 (centres undefined) | 2.94% | -10.9%
77 | CCn1cc(CN2CCc3nc(N4CCOCC4)nc(O)c3CC2)cn1 | -1.83% | -19.4%
78 | CC(NC1(CNC(=O)CC(C)(C)C)CCOCC1)c1ccccc1 (centres undefined) | 9.41% | 20.8%

Row | SMILES | Percent Effect [1] | Percent Effect [2]
79 | COCCNC(=O)[C@H]1C[C@@H]2CCN(Cc3ccoc3)C[C@H]2O1 | 3.35% | -3.8%
80 | O=C(c1ccccn1)N1CCn2cnc(COCC3CC3)c2C1 | 1.82% | -5.26%
81 | O=C(NC1=NCCCN1c1ccc(Cl)cc1)c1cccc(Cl)c1 | 8.32% | -69.6%
82 | c1ccc(NCc2cn3c(n2)CN(Cc2cccnc2)CC3)nc1 | -1.64% | -39.5%
83 | O=C1CC(c2ccccc2F)c2c(n3ccsc3nc2=O)N1 (centres undefined) | 1.48% | -23%
84 | Cc1cccc(N2CCC(NC(=O)CCCc3cccs3)CC2)n1 | 8.77% | -2%
85 | CCn1cc(CN2CCCn3nc(CCC(=O)NCCO)cc3C2)cn1 | 0.624% | -51%
86 | O=C(c1cnco1)N1C[C@@H]2CC[C@H](Oc3ccccc3F)[C@@H]2C1 | -1.03% | -75.8%
87 | CC(C)c1noc(CCC(=O)NCC2CCOC2)n1 (centres undefined) | -0.573% | -7.84%
88 | COCC1Cn2nnc(-c3cnn(C)c3)c2CN1Cc1ccco1 (centres undefined) | 0.436% | -1.07%
89 | O=C(NCCn1ccnc1)N1CCN(c2nccs2)CC1 | 2.45% | -47.2%
90 | COC(=O)c1ccc2ccn(CC3CCNC3)c(=O)c2c1 (centres undefined) | 3.08% | -45.4%
91 | O=C(CN(Cc1ccccc1)CC1CCOCC1)NC(=O)NC1CC1 | 0.182% | -31.8%
92 | CC(C)OCCC(=O)N(C)CCCc1cc(-c2ccccc2)no1 | 2.1% | 38.9%
93 | COc1ccc(CN2C[C@@H]3COC[C@]3(CN(C)C)C2)cc1 | 2.52% | 3.85%
94 | CC(C(=O)N1CCC(Nc2cccnn2)CC1)n1ccnc1 (centres undefined) | 7.4% | 0.729%
95 | c1cnc(N2C[C@H]3CCN(c4cccnc4)C[C@H]3C2)nc1 | -2.01% | -9.94%
96 | CCNC(=O)N1CCN(Cc2nc3ccccc3[nH]2)[C@@H]2CS(=O)(=O)C[C@@H]21 | 2.89% | -6.12%
97 | NCC1CN(c2nc(-c3ccccc3)nc3c2CCNCC3)CCO1 (centres undefined) | -0.798% | -22.2%
98 | CC(C)(C)OC(=O)N1CCCc2ccc(NCc3ncc[nH]3)cc21 | 5.68% | -52.5%
99 | CCn1cc2c(n1)C(COC)CN(C(=O)COc1ccccc1C)C2 (centres undefined) | 2.12% | 3.11%
100 | O=c1ccc2c(n1CCN1CCCC1)CCN(Cc1ccoc1)CC2 | -2.69% | -1.66%
101 | Cc1nccn1-c1nccnc1C1CCN(Cc2ccc(F)cc2)CC1 | -0.338% | -6.1%
102 | CCc1nc(C2CCCN2CC(=O)Nc2c(C)nn(C)c2C)no1 (centres undefined) | 3.31% | -7.62%
